{"source": "PubChem BioAssay (NCATS)", "note": "Inconclusive results are not listed. A number with no mark means an inactive call. Calls of active or inactive are those of the source. Calls follow the shape of the dose curve; as a rule, active = well fitted curve in the direction sought with a large enough effect; inconclusive = small, poorly fitted or top-dose-only effect, or another doubt; inactive = no such curve, though single readings can be large; an effect the other way counts as inactive or inconclusive."}
{"target": "Voltage-gated inwardly rectifying potassium channel KCNH2 (Homo sapiens) (UniProt Q12809)", "sequence (Q12809 whole entry, looked up)": "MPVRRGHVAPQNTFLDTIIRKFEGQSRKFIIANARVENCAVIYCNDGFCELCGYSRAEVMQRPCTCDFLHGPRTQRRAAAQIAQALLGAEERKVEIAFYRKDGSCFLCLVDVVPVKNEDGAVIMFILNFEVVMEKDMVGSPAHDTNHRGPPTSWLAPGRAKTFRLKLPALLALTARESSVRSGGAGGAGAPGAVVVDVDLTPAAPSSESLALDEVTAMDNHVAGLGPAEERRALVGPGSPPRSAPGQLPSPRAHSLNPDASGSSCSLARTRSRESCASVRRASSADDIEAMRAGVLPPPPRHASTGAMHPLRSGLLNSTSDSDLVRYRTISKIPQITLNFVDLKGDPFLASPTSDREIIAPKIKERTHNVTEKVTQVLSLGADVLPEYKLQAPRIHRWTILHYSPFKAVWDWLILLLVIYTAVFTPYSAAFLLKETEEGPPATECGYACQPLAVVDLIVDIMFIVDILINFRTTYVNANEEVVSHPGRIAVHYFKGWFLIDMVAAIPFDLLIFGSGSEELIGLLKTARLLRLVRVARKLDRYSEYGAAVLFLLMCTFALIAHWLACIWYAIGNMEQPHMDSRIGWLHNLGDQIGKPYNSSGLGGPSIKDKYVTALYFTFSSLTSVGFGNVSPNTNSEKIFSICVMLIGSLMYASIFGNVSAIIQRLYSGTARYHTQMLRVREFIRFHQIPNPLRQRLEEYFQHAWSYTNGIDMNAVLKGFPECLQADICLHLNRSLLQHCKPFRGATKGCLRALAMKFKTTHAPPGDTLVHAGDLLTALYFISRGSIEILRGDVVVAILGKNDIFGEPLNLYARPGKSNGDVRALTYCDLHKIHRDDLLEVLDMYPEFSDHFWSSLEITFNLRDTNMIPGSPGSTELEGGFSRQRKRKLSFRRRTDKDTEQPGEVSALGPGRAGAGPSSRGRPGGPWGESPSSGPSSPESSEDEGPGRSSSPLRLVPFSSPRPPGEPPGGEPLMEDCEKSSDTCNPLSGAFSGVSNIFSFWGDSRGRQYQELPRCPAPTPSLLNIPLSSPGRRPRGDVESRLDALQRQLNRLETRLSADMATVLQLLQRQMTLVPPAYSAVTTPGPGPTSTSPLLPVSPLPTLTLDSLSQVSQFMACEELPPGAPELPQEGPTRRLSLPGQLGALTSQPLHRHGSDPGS", "assay": "qHTS Assay for Small Molecule Inhibitors of the Human hERG Channel Activity (AID 588834);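 also: lower thallium flux fluorescence means stronger hERG block; nearly all actives have a fitted effect of over 50% in size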; also: potency is read from the fitted curve at half-maximal effect; as to activity change, negative = inhibition: top concentration of the series differs between compounds; % is scaled to controls: 0 for no effect and ±100 for the full control effect", "conditions": "U2OS BacMam hERG, FluxOR thallium flux fluorescence; series mostly up to 46.1 µM; activity change, negative = inhibition: at the top concentration", "how_it_was_run": "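In hERG-transduced U2OS cells, dye-loaded for 1 hr at room temperature in dark, test compounds incubated 10 min at 37 °C before thallium stimulation. AC50 values derived by Hill modelling of concentration-response.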"}
{"smiles": "CC(C)(C(=O)c1cccnc1)c1cccnc1", "activity change, negative = inhibition": "-1.21% [at 20.6 µM]"}
{"smiles": "CNCCC=C1c2ccccc2CCc2ccccc21", "Potency": "7.94 µM (active)"}
{"smiles": "O=c1c(-c2ccccc2)c1-c1ccccc1", "activity change, negative = inhibition": "14.6%"}
{"smiles": "c1ccc(OCc2ccc(CCCN3CCOCC3)cc2)cc1", "Potency": "12.6 µM (active)"}
{"smiles": "C[C@@H]1C[C@H]2[C@@H]3CCC4=CC(=O)C=C[C@]4(C)[C@@]3(F)[C@@H](O)C[C@]2(C)[C@H]1C(=O)CO", "activity change, negative = inhibition": "-1.81%"}
{"smiles": "C[C@@H](CN(C)C)CN1c2ccccc2Sc2ccccc21", "Potency": "6.31 µM (active)"}
{"smiles": "Cc1c(F)c(N2CCNC(C)C2)cc2c1c(=O)c(C(=O)O)cn2C1CC1", "note": "(stereo not drawn)", "activity change, negative = inhibition": "10.1%"}
{"smiles": "NC(CS)C(=O)O", "note": "(stereo not drawn)", "activity change, negative = inhibition": "-8.74%"}
{"smiles": "CN1CCN(CCCN2c3ccccc3Sc3ccc(S(=O)(=O)N(C)C)cc32)CC1", "Potency": "6.31 µM (active)"}
{"smiles": "COc1cc(OC)cc(OC)c1", "activity change, negative = inhibition": "-10.8%"}
{"smiles": "Cc1ccnc(NS(=O)(=O)c2ccc(N)cc2)n1", "activity change, negative = inhibition": "16% [at 20.6 µM]"}
{"smiles": "CC[N+](CC)(CCNC(=O)C(=O)NCC[N+](CC)(CC)Cc1ccccc1Cl)Cc1ccccc1Cl", "activity change, negative = inhibition": "-23.8%"}
{"smiles": "CCN(CC)C(=O)/C(C#N)=C/c1cc(O)c(O)c([N+](=O)[O-])c1", "activity change, negative = inhibition": "15.5%"}
{"smiles": "CCCCCCCCCCCCCCCCOP(=O)([O-])OCC[N+](C)(C)C", "activity change, negative = inhibition": "-1.74%"}
{"smiles": "O=C(COc1ccc(Cl)cc1)N1CCN(Cc2ccc3c(c2)OCO3)CC1", "Potency": "15.8 µM (active)"}
{"smiles": "NC(=O)C(=O)N/N=C/c1ccc([N+](=O)[O-])o1", "activity change, negative = inhibition": "3.28%"}
{"smiles": "CCCn1c(=O)[nH]c(=O)c2[nH]cnc21", "Potency": "inactive"}
{"target": "Luciferin 4-monooxygenase (Photinus pyralis) (UniProt P08659)", "sequence (P08659 whole entry, looked up)": "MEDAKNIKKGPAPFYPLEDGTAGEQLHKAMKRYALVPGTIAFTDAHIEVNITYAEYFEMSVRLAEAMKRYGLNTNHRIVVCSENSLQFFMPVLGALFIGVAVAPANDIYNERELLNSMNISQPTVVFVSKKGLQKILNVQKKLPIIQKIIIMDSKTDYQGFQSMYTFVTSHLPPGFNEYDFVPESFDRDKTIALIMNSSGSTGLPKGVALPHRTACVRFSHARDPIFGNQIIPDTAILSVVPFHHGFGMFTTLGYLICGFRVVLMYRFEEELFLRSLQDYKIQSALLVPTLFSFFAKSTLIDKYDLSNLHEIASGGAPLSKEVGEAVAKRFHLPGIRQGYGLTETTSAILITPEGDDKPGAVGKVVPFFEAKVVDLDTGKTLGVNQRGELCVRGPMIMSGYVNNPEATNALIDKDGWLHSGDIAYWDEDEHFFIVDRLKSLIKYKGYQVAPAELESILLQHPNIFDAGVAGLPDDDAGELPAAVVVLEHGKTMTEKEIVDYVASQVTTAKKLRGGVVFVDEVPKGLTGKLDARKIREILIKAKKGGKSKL", "assay": "Biochemical firefly luciferase enzyme assay for NPC (AID 624030);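 also: purified P. pyralis luciferase at 10 nM with luciferin and ATP substrate; 0% = DMSO and -100% = full luciferase inhibition by PTC124 control; nearly all actives have a fitted effect of over 70% in size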", "conditions": "purified P. pyralis luciferase, luminescence, 5 min; series mostly up to 58.6 µM; activity change, negative = inhibition: at the top concentration", "how_it_was_run": "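Counter-screen for direct inhibition of the luciferase enzyme by approved-drug library compounds, run at 10 nM enzyme in 50 mM Tris acetate (final). Luminescence was read within 5 min of enzyme-buffer addition and normalized to PTC124 versus DMSO (0%).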"}
{"smiles": "Oc1c(I)cc(I)c2cccnc12", "activity change, negative = inhibition": "-15%"}
{"smiles": "CC(=O)OCC(=O)NCCCOc1cccc(CN2CCCCC2)c1", "activity change, negative = inhibition": "-3.29%"}
{"smiles": "CC(Cc1cccc(C(F)(F)F)c1)NCCOC(=O)c1ccccc1", "note": "(stereo not drawn)", "activity change, negative = inhibition": "0.232%"}
{"smiles": "NCCc1ccn[nH]1", "activity change, negative = inhibition": "1.98% [at 24.9 µM]"}
{"smiles": "c1ccc(CNCCNCc2ccccc2)cc1", "activity change, negative = inhibition": "10.7%"}
{"smiles": "CC(=O)Oc1ccc(C(=C2CCCCC2)c2ccc(OC(C)=O)cc2)cc1", "activity change, negative = inhibition": "-17.3%"}
{"smiles": "CCCCOc1cc(C(=O)NCCN(CC)CC)c2ccccc2n1", "activity change, negative = inhibition": "4.53% [at 24.9 µM]"}
{"smiles": "CCN(CC)CCOC(=O)C(c1ccccc1)C1CCCCC1", "note": "(stereo not drawn)", "activity change, negative = inhibition": "3.5%"}
{"smiles": "CN(C)CCCOc1nn(Cc2ccccc2)c2ccccc12", "activity change, negative = inhibition": "2.91% [at 24.9 µM]"}
{"smiles": "OCc1ccccc1O", "activity change, negative = inhibition": "-0.286%"}
{"smiles": "CCC(=O)c1c(O)cc(O)cc1O", "activity change, negative = inhibition": "-5.59%"}
{"smiles": "N[C@H](CO)C(=O)O", "activity change, negative = inhibition": "2.61%"}
{"smiles": "Nc1ccc(C(=O)Nc2ccccc2N)cc1", "activity change, negative = inhibition": "-13.4%"}
{"smiles": "CN1C2CCC1CC(OC(=O)c1c[nH]c3ccccc13)C2", "note": "(stereo not drawn)", "activity change, negative = inhibition": "0.352%"}
{"smiles": "CN1CCC(=C2c3ccccc3Sc3ccccc32)CC1", "activity change, negative = inhibition": "10.4%"}
{"smiles": "CCCCC(CC)CN=C(N)NC(N)=NCCCCCCN=C(N)NC(N)=NCC(CC)CCCC", "note": "(stereo not drawn)", "activity change, negative = inhibition": "1.19%"}
{"smiles": "C[C@]12CCC(=O)C=C1CC[C@H]1[C@@H]3CC[C@](O)(C(=O)CO)[C@@]3(C)C[C@H](O)[C@@]12F", "activity change, negative = inhibition": "2.24%"}
{"smiles": "CC1(C)CCC(NC(=O)[C@@H](N)CCC(=O)O)CC1", "activity change, negative = inhibition": "-1.61%"}
{"smiles": "CN=C(NC#N)NCCSCc1csc(N=C(N)N)n1", "activity change, negative = inhibition": "0.237%"}
{"smiles": "Cc1ccc(O)c2ncccc12", "activity change, negative = inhibition": "8.08%"}
{"smiles": "O=C(O)CNC(=O)c1ccccc1", "activity change, negative = inhibition": "-2.36%"}
{"smiles": "Cc1cccn2c(=O)c(-c3nnn[nH]3)cnc12", "activity change, negative = inhibition": "-7.01%"}
{"smiles": "CC(C)(C(=O)c1cccnc1)c1cccnc1", "activity change, negative = inhibition": "1.52% [at 24.9 µM]"}
{"smiles": "CNCCC=C1c2ccccc2CCc2ccccc21", "activity change, negative = inhibition": "8.11%"}
{"smiles": "O=c1c(-c2ccccc2)c1-c1ccccc1", "activity change, negative = inhibition": "-11.4%"}
{"smiles": "c1ccc(OCc2ccc(CCCN3CCOCC3)cc2)cc1", "activity change, negative = inhibition": "-13%"}
{"smiles": "C[C@@H]1C[C@H]2[C@@H]3CCC4=CC(=O)C=C[C@]4(C)[C@@]3(F)[C@@H](O)C[C@]2(C)[C@H]1C(=O)CO", "activity change, negative = inhibition": "22.5%"}
{"smiles": "C[C@@H](CN(C)C)CN1c2ccccc2Sc2ccccc21", "activity change, negative = inhibition": "5.06% [at 24.9 µM]"}
{"smiles": "Cc1c(F)c(N2CCNC(C)C2)cc2c1c(=O)c(C(=O)O)cn2C1CC1", "note": "(stereo not drawn)", "activity change, negative = inhibition": "-0.49%"}
{"smiles": "NC(CS)C(=O)O", "note": "(stereo not drawn)", "activity change, negative = inhibition": "38.6%"}
{"smiles": "CN1CCN(CCCN2c3ccccc3Sc3ccc(S(=O)(=O)N(C)C)cc32)CC1", "activity change, negative = inhibition": "3.96% [at 24.9 µM]"}
{"smiles": "COc1cc(OC)cc(OC)c1", "activity change, negative = inhibition": "5.26%"}
{"smiles": "Cc1ccnc(NS(=O)(=O)c2ccc(N)cc2)n1", "activity change, negative = inhibition": "1.56% [at 24.9 µM]"}
{"smiles": "CC[N+](CC)(CCNC(=O)C(=O)NCC[N+](CC)(CC)Cc1ccccc1Cl)Cc1ccccc1Cl", "activity change, negative = inhibition": "5.8%"}
{"smiles": "CCN(CC)C(=O)/C(C#N)=C/c1cc(O)c(O)c([N+](=O)[O-])c1", "activity change, negative = inhibition": "-7.52%"}
{"smiles": "CCCCCCCCCCCCCCCCOP(=O)([O-])OCC[N+](C)(C)C", "activity change, negative = inhibition": "24.9%"}
{"smiles": "O=C(COc1ccc(Cl)cc1)N1CCN(Cc2ccc3c(c2)OCO3)CC1", "activity change, negative = inhibition": "0.218%"}
{"smiles": "NC(=O)C(=O)N/N=C/c1ccc([N+](=O)[O-])o1", "activity change, negative = inhibition": "-8.18%"}
{"smiles": "CCCn1c(=O)[nH]c(=O)c2[nH]cnc21", "activity change, negative = inhibition": "2.22%"}
{"tested_on": "not listed separately", "assay": "S16 Schwann cell viability assay (CellTiter-Glo assay) (AID 624031); also: nearly all actives have a fitted effect of over 70% in size; also: potency is read from the fitted curve at half-maximal effect;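 as to activity change, negative = cytotoxicity: native untransfected S16 rat Schwann cells; plate controls were DMSO-treated cells for no effect and cell-free wells for full effect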", "conditions": "S16 rat Schwann cells viability, 24 h; series mostly up to 57.5 µM; activity change, negative = cytotoxicity: at the top concentration", "how_it_was_run": "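Counter-screen for cytotoxicity: parental S16 rat Schwann cells lacking the PMP22 reporters, treated 24 h with compound, viability from cellular ATP by CellTiter-Glo luminescence, normalized to DMSO (0%) and no-cell wells.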"}
{"smiles": "CC(=O)Oc1ccc(C(=C2CCCCC2)c2ccc(OC(C)=O)cc2)cc1", "activity change, negative = cytotoxicity": "-22.3%"}
{"smiles": "CCCCOc1cc(C(=O)NCCN(CC)CC)c2ccccc2n1", "activity change, negative = cytotoxicity": "-11.8% [at 25.7 µM]"}
{"smiles": "CN(C)CCCOc1nn(Cc2ccccc2)c2ccccc12", "activity change, negative = cytotoxicity": "6.73% [at 25.7 µM]"}
{"smiles": "OCc1ccccc1O", "activity change, negative = cytotoxicity": "-5.96%"}
{"smiles": "CCC(=O)c1c(O)cc(O)cc1O", "activity change, negative = cytotoxicity": "-5.21%"}
{"smiles": "N[C@H](CO)C(=O)O", "activity change, negative = cytotoxicity": "10.6%"}
{"smiles": "CN1CCC(=C2c3ccccc3Sc3ccccc32)CC1", "Potency": "28.7 µM (active)"}
{"smiles": "CCCCC(CC)CN=C(N)NC(N)=NCCCCCCN=C(N)NC(N)=NCC(CC)CCCC", "note": "(stereo not drawn)", "Potency": "20.3 µM (active)"}
{"smiles": "CC1(C)CCC(NC(=O)[C@@H](N)CCC(=O)O)CC1", "activity change, negative = cytotoxicity": "0%"}
{"smiles": "O=C(O)CNC(=O)c1ccccc1", "activity change, negative = cytotoxicity": "10.4%"}
{"smiles": "CC(C)(C(=O)c1cccnc1)c1cccnc1", "activity change, negative = cytotoxicity": "-16.5% [at 25.7 µM]"}
{"smiles": "CNCCC=C1c2ccccc2CCc2ccccc21", "Potency": "10.2 µM (active)"}
{"smiles": "O=c1c(-c2ccccc2)c1-c1ccccc1", "activity change, negative = cytotoxicity": "-8.63%"}
{"smiles": "NC(CS)C(=O)O", "note": "(stereo not drawn)", "activity change, negative = cytotoxicity": "5.4%"}
{"smiles": "CCN(CC)C(=O)/C(C#N)=C/c1cc(O)c(O)c([N+](=O)[O-])c1", "activity change, negative = cytotoxicity": "9.45%"}
{"smiles": "CCCCCCCCCCCCCCCCOP(=O)([O-])OCC[N+](C)(C)C", "activity change, negative = cytotoxicity": "-15.4%"}
{"smiles": "CCCn1c(=O)[nH]c(=O)c2[nH]cnc21", "activity change, negative = cytotoxicity": "-3.48%"}
